Source: PubChem BioAssay AID1523 (The Scripps Research Institute Molecular Screening Center, 2009)
The other results are listed elsewhere or left out. The source made the active and inactive calls. Cut-off read from the data, not from the text of the source: active = activation above about 12%; inactive = the rest.

molecular target: Sphingosine 1-phosphate receptor 4 (Homo sapiens) (UniProt O95977); experiment: activators of human S1P4 signalling – cell-based, high throughput, confirmation (AID 1523); conditions: S1P4 agonist cell-based reporter assay; at 4.98 µM; hits give high values;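 note: 0% = vehicle and 100% = full reference agonist response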
Sequence (O95977 whole entry, looked up): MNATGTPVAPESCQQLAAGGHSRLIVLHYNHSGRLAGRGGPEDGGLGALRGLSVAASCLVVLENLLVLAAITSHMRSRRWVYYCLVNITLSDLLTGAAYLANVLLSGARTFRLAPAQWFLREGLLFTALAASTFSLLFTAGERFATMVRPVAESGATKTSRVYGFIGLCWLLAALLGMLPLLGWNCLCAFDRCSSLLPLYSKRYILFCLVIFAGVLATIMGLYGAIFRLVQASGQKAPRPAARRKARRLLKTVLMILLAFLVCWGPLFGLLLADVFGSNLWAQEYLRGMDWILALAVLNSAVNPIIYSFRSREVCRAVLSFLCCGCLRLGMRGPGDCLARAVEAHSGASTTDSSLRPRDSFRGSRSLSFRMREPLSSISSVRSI

Question: `O=C(CSc1nncn1-c1cccnc1)N1CCOCC1` was tested. Which activation did it give?
Answer: -1.73% (inactive)

Question: With `C=CCn1c(SCn2nnc3ccccc3c2=O)nnc1-c1ccc(Cl)cc1` as the compound, how does the activation read?
Answer: -1.29% (inactive)

Question: With `N/C(=N\OC(=O)Cc1ccc([N+](=O)[O-])cc1)c1ccccn1` as the compound, how does the activation read?
Answer: -3.04% (inactive)

Question: `CSc1sc(C(=O)NNC(=O)c2ccc(Cl)cc2)c2c1C=CCC2` was tested. Which activation did it give?
Answer: -2.13% (inactive)

Question: Which activation does the source give for `COC(=O)[C@@H]1CC[C@H](C)[C@@H](c2ccc(C)cc2)N1C(=O)c1ccc(/C=N/O[C@H](C)c2cn([C@@H]3COC[C@H]3O)nn2)cc1` here?
Answer: -1.25% (inactive)

Question: How did the activation turn out when `CNC(=O)c1[nH]cnc1C(=O)N[C@@H](CC(C)C)C(=O)OCc1ccccc1` was run?
Answer: 48% (active)

Question: `Cc1cc(C)c(C#N)c(SCC(=O)NN2CC(=O)N(c3ccccc3F)CC2=O)n1` was tested. Which activation did it give?
Answer: -0.87% (inactive)

Question: How did the activation turn out when `COc1ccc(-n2c(C)cc(C(=O)CN3C(=O)NC4(CCc5ccccc54)C3=O)c2C)cc1` (stereo unspecified) was run?
Answer: -1.26% (inactive)

Question: Which activation does the source give for `Cc1noc(C)c1COC(=O)COc1ccc(-c2ccccc2)cc1` here?
Answer: -2.48% (inactive)

Question: Which activation does the source give for `COc1ccccc1CNC(=O)CNC(=O)c1cn(-c2ccccc2OC)c(=O)c2ccccc12` here?
Answer: -1.82% (inactive)

Question: Which activation does the source give for `CC(=O)Nc1ccccc1NC(=O)c1cc(C)cc(C)c1` here?
Answer: -2.02% (inactive)

Question: `CCCCCNC(=O)c1cccnc1SCC(=O)Nc1ccccc1OC` was tested. Which activation did it give?
Answer: -2.09% (inactive)

Question: With `COc1ccc(C2CC(c3cccs3)=NN2c2ccccc2)cc1` (stereo unspecified) as the compound, how does the activation read?
Answer: 23.1% (active)

Question: With `CCn1c(CNC(=O)c2ccc(OC)c(OC)c2)nnc1SCC(=O)Nc1ccccc1` as the compound, how does the activation read?
Answer: -2.38% (inactive)

Question: For `Cc1ccc(NC(=O)Nc2ccccc2)c(Br)c1`, which activation is on record?
Answer: -1.05% (inactive)

Question: `CC(=O)Nc1ccc(SCC(=O)Nc2ccccc2Oc2ccccc2)cc1` was tested. Which activation did it give?
Answer: -3.24% (inactive)
